Hit rate of the full screen: of about 340,000 compounds, about 12,000 (3.5%) were called active. Where a call stands in place of a potency, no number is given. About 18% were inconclusive and are not listed. The sample holds actives, similar compounds and a random draw of the others, so the mix is not that of the screen. A number with no mark means an inactive call. The call rests on the fitted dose curve; in most records, active means well fitted inhibition curve with a large enough effect; inconclusive means small, poorly fitted or top-dose-only effect, or another doubt; inactive means no such curve, though single readings can be large or run the other way.
Potency means the concentration at half of the fitted maximal effect.

The test in a line: qHTS Assay for Inhibitors of Hepatitis C Virus (HCV). To be noted: Huh7.5.1 HCVcc-Cre infection, luciferase reporter, 44 h; series mostly up to 41.8 µM. The gist of the method:
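HCVcc-Cre virus at an moi near 0.5 was added right after compound to cells cultured 4 h from seeding (1,000 cells/well). Luciferase activity was determined 44 h later, 15 min after substrate addition at RT.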
For orientation: In qHTS, concentration-response curves come from the screen itself.
In the case of `COC(=O)c1ccc(SCc2ccccc2)nc1`, the Potency result was “inactive”.

Regarding `Cc1ccc(C(=O)OCC(=O)N2CCCCCC2)cc1S(=O)(=O)N1CCOCC1`, the Potency entry was “inactive”.

As to `O=C(COC(=O)c1ccc(F)cc1)Nc1ccc2c(c1)OCO2`, the Potency entry was “inactive”.

Turning to `CCCS(=O)(=O)N1CCCC(C(=O)N2CCN(c3ccccc3)CC2)C1` (centres undefined), the Potency entry is “inactive”.

For the compound `Cc1ccc(S(=O)(=O)N2CC(O)C[C@H]2C(=O)OCC(=O)Nc2ccc(N3CCOCC3)cc2)cc1C` (some centres undefined), the Potency result was “inactive”.

Regarding `O=C(COC(=O)c1ccc(Br)o1)NC12CC3CC(CC(C3)C1)C2`, the Potency result was “inactive”.

Regarding `CC(=O)Nc1ccc(OCC(O)CN2CCN(c3ccccc3Cl)CC2)cc1` (centres undefined), the Potency entry was “inactive”.

Consider `COc1ccc(S(=O)(=O)NCc2ccc(C(=O)N3CCC4(CC3)OCCO4)cc2)cc1`, for which the Potency entry was “inactive”.

In the case of `COc1ccc(CCOC2OC(CO)C(OC(=O)/C=C/c3ccc(O)c(OC)c3)C(O[C@H]3O[C@@H](C)[C@H](O)[C@@H](O)[C@H]3O)C2O)cc1O` (some centres undefined), the Potency entry was “inactive”.

For `Nc1c(C(=O)OCC(=O)Nc2ccc(OC(F)F)cc2)[nH]c(=O)[nH]c1=O`, the Potency result is “inactive”.

Regarding `CC[C@]12c3[nH]c4ccc(OC)cc4c3CCN1C(=O)C(CC(=O)NCc1ccco1)C[C@@H]2C(=O)N1CCN(C(=O)C2CC2)CC1` (some centres undefined), the Potency result is “inactive”.

Regarding `O=C(NCc1ccccc1)c1ccc(S(=O)(=O)Nc2cccc(C(F)(F)F)c2)cc1`, the Potency entry was “inactive”.

Regarding `Cc1ccc(C2=CSC3=NS(=O)(=O)CCN23)cc1C`, the Potency result is “inactive”.

Turning to `CCCCNC(=O)Cn1nc(C)c(S(=O)(=O)N2CCOCC2)c1C`, the Potency entry was “inactive”.

On to `COc1ccc(S(=O)(=O)NC(C)C(=O)N2CCCCCC2)cc1` (centres undefined), for which the Potency result is “inactive”.

For the compound `CCN(CC)C(=O)CN(c1cccc([N+](=O)[O-])c1)S(=O)(=O)c1ccccc1`, the Potency entry is “inactive”.

`Cc1nc(N=C(N)N)nc2c(C)cccc12`: the Potency is 14.1 µM (active).

Turning to `CSc1ccccc1C(=O)OCC(=O)N1CCN(C(C)=O)CC1`, the Potency result was “inactive”.

Regarding `COc1ccc(-c2c(C#Cc3ccsc3)c3cc(-c4ccc(CN5CCOCC5)cc4)ccc3n2C)cc1`, the Potency result was “inactive”.

For `COc1ccc(Cl)cc1NC(=O)CN(C)C(=O)c1ccc2n[nH]nc2c1`, the Potency result is “inactive”.

With `CC(=O)Nc1ccc(S(=O)(=O)NCC(=O)OCC(=O)c2ccc[nH]2)cc1`, the Potency result is “inactive”.

Take `CC(C#N)(NC(=O)CN1CCN(S(=O)(=O)c2cc(C(F)(F)F)ccc2Cl)CC1)C1CC1` (centres undefined): the Potency entry was “inactive”.

In the case of `Cc1cc2c(cc1C)N(C(=O)CN1C(=O)c3ccccc3C1=O)C(C)(C)c1ssc(=S)c1-2`, the Potency is 8.91 µM (active).

As for `Cc1nc(/N=C(\N)NC(=O)NC2CCCCC2)nc2ccccc12`, the Potency is 11.2 µM (active).

For the compound `O=C(c1cccnc1)N(Cc1ccccc1)C(=O)c1cccnc1`, the Potency result was “inactive”.

As for `COC(=O)c1c(NC(=O)CSc2nncs2)sc2c1CCCCC2`, the Potency was 7.08 µM (active).

With `Cn1c(CNC(=O)c2ccco2)nnc1SCC(=O)N1CCN(c2ccccc2)CC1`, the Potency result was “inactive”.

Take `CCC1CCCCN1CCCNC(=O)C1CCC(Cn2c(=O)[nH]c3ccccc3c2=O)CC1` (centres undefined): the Potency result was “inactive”.

Take `CCCc1nc2ccccc2c(C(=O)OCc2nnc(-c3cc(OC)c(OC)c(OC)c3)o2)c1CC`: the Potency was 2.82 µM (active).

For `O=C(NOCc1ccccc1)c1cccc([N+](=O)[O-])c1`, the Potency entry was “inactive”.

As to `Cc1ccc(N(Cc2cc(=O)[nH]c3ccccc23)C(=O)CCl)cc1`, the Potency is 11.2 µM (active).

For `COc1ccc(C(=O)COC(=O)CN2C(=O)C3CC=CCC3C2=O)c(OC)c1` (centres undefined), the Potency result is “inactive”.

As to `COc1cc(C=O)c(Br)cc1OCC(=O)NCc1ccccc1`, the Potency entry was “inactive”.

In the case of `CCSc1nsc(NC(=O)Nc2cccc(C(C)=O)c2)n1`, the Potency was 11.2 µM (active).

In the case of `CCOc1ccc(-n2c(O)c(/C=N/Nc3nc(C)cc(C)n3)c3ccccc3c2=O)cc1`, the Potency was 2.24 µM (active).

Regarding `CCN1C[C@@H]2[C@@H]3C(=O)N(Cc4ccccc4)C(=O)[C@@H]3[C@](Cc3ccccc3)(C(=O)OC)N2C1=NC1CCCCC1`, the activity change, negative = inhibition is 11.2% [at 8.37 µM].

Regarding `COC(=O)c1sccc1NC(=O)c1cc(OC)c(OC)c(OC)c1`, the Potency entry is “inactive”.

On to `COc1ccc(OC)c(CNC(=O)Cn2nc(C)c3c(C)n(-c4ccc(C)cc4)nc3c2=O)c1`, for which the Potency was 3.98 µM (active).

Consider `CC(C)(C)C(=O)Nc1cccc(-c2ccc[nH]2)n1`, for which the Potency entry was “inactive”.

Turning to `COc1cccc(CN(C)CC(=O)Nc2ccccc2C(=O)Nc2ccccc2)c1`, the Potency entry was “inactive”.

On to `COc1cc(OC)c(NC(=O)c2ccc(Br)o2)cc1Cl`, for which the Potency is 11.2 µM (active).

Take `CSCCC(NS(=O)(=O)c1ccc(C)cc1)C(=O)N(C)CC(=O)Nc1ccccc1Br` (centres undefined): the Potency result is “inactive”.

As for `CCOc1ncccc1C(=O)OCC(=O)c1c[nH]c2ccccc12`, the Potency result was “inactive”.

For the compound `CCCn1c(N)c(N(CCOC)C(=O)C2CCCC2)c(=O)[nH]c1=O`, the Potency entry is “inactive”.

In the case of `CCN(CC(=O)Nc1ccccc1C(F)(F)F)C(=O)C1CCN(C(=O)Nc2ccccc2)CC1`, the Potency entry is “inactive”.

In the case of `O=C1NCC(c2ccccc2)(c2ccccc2)C(=O)N1`, the Potency entry is “inactive”.

On to `CCC(=O)NC(=S)Nc1ccc(NC(=O)c2ccco2)c(Cl)c1`, for which the Potency entry is “inactive”.

Consider `Cc1cccc(-c2nc(Nc3ccc(O)cc3)c3ccccc3n2)c1`, for which the Potency is 12.6 µM (active).

With `COc1ccc(CCNc2nc3ccc(C)cc3n3cnnc23)cc1OC`, the Potency entry was “inactive”.

As to `CC(C)(C)OC(=O)NCCCCCNC(=O)c1[nH]cnc1C(=O)Nc1nccs1`, the Potency entry is “inactive”.

For `CNS(=O)(=O)c1cccc(C(=O)NC2CCCc3ccccc32)c1` (centres undefined), the Potency entry is “inactive”.

For the compound `O=C1CC(c2ccccc2)C(=O)N2C(=O)CC(c3ccccc3)C(=O)N12` (centres undefined), the Potency entry was “inactive”.

For `CCOc1ccc2nc(NC(=O)CSc3nc4c(c(=O)n(C)c(=O)n4C)n3CC)sc2c1`, the Potency is 3.98 µM (active).

For the compound `Cc1ccc(-c2csc(NCCc3nc4cc(Cl)c(Cl)cc4n3CCOCCO)n2)cc1`, the Potency result was “inactive”.

As to `O=C(CNC(=O)c1ccccc1Br)NCCSc1ccc(Br)cc1`, the Potency result was “inactive”.

Consider `Cc1ccccc1NC(=O)NNC(=O)OC(C)(C)C`, for which the Potency result was “inactive”.

On to `CS(=O)(=O)c1sc2nc(-c3ccccc3)cc(-c3ccccc3)c2c1N`, for which the Potency entry is “inactive”.

Regarding `COC(=O)c1cc(C(=O)CSc2nc(C)cc(C)n2)ccc1O`, the Potency result was “inactive”.

As for `O=C(NC1CCCC1)C1CCN(C(=O)Nc2cccc(Cl)c2)CC1`, the Potency result was “inactive”.

For the compound `O=C(NNC(=S)NCc1ccccc1)c1ccc(OC(F)F)cc1`, the Potency entry is “inactive”.

For the compound `O=c1ccc(S(=O)(=O)N2CCCC2)cn1Cc1nc(-c2ccccc2)no1`, the Potency result is “inactive”.

`O=C(NCCc1ccccc1)c1c[nH]c2ccc(F)cc2c1=O`: the Potency entry was “inactive”.

On to `COc1ccc(C(=O)C[n+]2ccc(N)c(C)c2C)cc1`, for which the Potency was 2.24 µM (active).

Turning to `O=C(NNS(=O)(=O)c1c(F)cc(F)c(Cl)c1F)C12CC3CC(CC(C3)C1)C2`, the Potency entry was “inactive”.

As to `CC1CCCN(C(=O)c2cc(-c3ccco3)nc3ccccc23)C1` (centres undefined), the Potency result is “inactive”.

Consider `Cc1nc(Nc2ccc3c(c2)OCCO3)c2nnn(Cc3ccccc3Cl)c2n1`, for which the Potency was 10 µM (active).

Turning to `O=c1c2ccccc2nc2n1C(CSCc1ccccc1)CS2` (centres undefined), the Potency was 14.1 µM (active).

With `CCOC(=O)c1c(C)[nH]c(C)c1S(=O)(=O)N(C)CC(=O)Nc1ccccc1C`, the Potency result is “inactive”.

With `C[C@]12CCC(=O)C=C1C=CC1C2CC[C@@]2(C)C1CC[C@@]21CCC(=O)O1` (some centres undefined), the Potency result was “inactive”.

`CC(C)=C(NC(=O)c1ccccc1)C(=O)N/N=C(\C)c1ccccc1O`: the Potency result was “inactive”.

Turning to `COc1ccc2c(c1)C(=O)Nc1cc(Cl)ccc1N2`, the Potency result is “inactive”.

Regarding `COc1ccccc1C(=O)NCC(=O)NCCSc1ccc(Br)cc1`, the Potency entry was “inactive”.

For `CC(C)c1ccc(/C=C/C(=O)NCCCN2CCOCC2)cc1`, the Potency entry is “inactive”.

As for `COc1cc(C(c2c(NC(=O)c3ccco3)sc(C)c2C)N2CCOCC2)cc(OC)c1OC` (centres undefined), the Potency entry is “inactive”.

For `Cc1nc(Nc2ccccc2C)c2cnn(C)c2n1`, the Potency entry is “inactive”.

On to `COc1ccc(CCNc2ncnc3c2nnn3Cc2ccccc2)cc1`, for which the Potency result was “inactive”.

For the compound `COc1ccc(C(=O)NCC2CCCN2S(=O)(=O)c2cccs2)cc1OC` (centres undefined), the Potency entry was “inactive”.

`Clc1cccc(Cl)c1OCCOCCNCc1ccccc1`: the Potency entry is “inactive”.

With `CC1CCN(C(=O)COC(=O)c2cc(S(=O)(=O)N3CCOCC3)ccc2Cl)CC1`, the Potency result is “inactive”.

For `Cc1ccc(N2CC(C(=O)Nc3ccc(S(=O)(=O)N4CCCC4)cc3)CC2=O)cc1C` (centres undefined), the Potency entry is “inactive”.

As for `Cc1ccccc1C(=O)N1CCN(c2ccc(NC(=O)c3cccs3)cc2)CC1`, the Potency was 11.2 µM (active).

For `Cc1cc(C)cc(NC(=O)CN2C(=O)c3ccccc3C2=O)c1`, the Potency entry is “inactive”.

Regarding `O=C(N/N=C/c1ccoc1)c1ccc(Cl)cc1Cl`, the Potency result was “inactive”.

Consider `CCC(C)N(C(=O)CSc1nnnn1-c1ccccc1OC)C1CCS(=O)(=O)C1` (centres undefined), for which the Potency entry is “inactive”.

In the case of `CCc1noc(C)c1C(=O)N1CCCC(N2CCN(c3ccc(F)cc3)CC2)C1` (centres undefined), the Potency result was “inactive”.

Regarding `CCOC(=O)c1c(NC(=O)CSc2nnc(CN3CCOCC3)n2C)sc2c1CCCC2`, the Potency is 22.4 µM (active).

For the compound `CC(=O)c1cccc(NC(=O)c2ccncc2)c1`, the Potency entry is “inactive”.

In the case of `Cc1nc2ccccc2c2oc(C(=O)NCCCN3CCC(C)CC3)cc12`, the Potency result is “inactive”.

As to `O=C(NCc1ccc2c(c1)OCO2)c1cc([N+](=O)[O-])ccc1N1CCOCC1`, the Potency result was “inactive”.

In the case of `OC(c1ccccc1)C(CN1CCOCC1)c1ccccc1` (centres undefined), the Potency is 12.6 µM (active).

Take `Cn1c(CCN2CCCC2)nc2cc(NS(=O)(=O)c3ccccc3)ccc21`: the Potency entry is “inactive”.

Turning to `COc1cccc(CNc2nc3nc4c(c(=O)n3[nH]2)CCC4)c1`, the Potency result was “inactive”.

In the case of `C#CCOCCOCCOCCNc1nc(N2CCN(C(=O)[C@H](CCCCN)n3cc(CCC(=O)O)nn3)CC2)nc(N2CCN(C(=O)[C@H](CCCCN)n3cc(CC(C)O)nn3)CC2)n1` (some centres undefined), the Potency entry was “inactive”.

For the compound `O=C(O)COc1ccc(/C=N/O)cc1Br`, the Potency entry is “inactive”.

With `O=S(=O)(O)c1cc2onnc2c2ccccc12`, the Potency entry was “inactive”.

Regarding `S=c1nc2ccccc2c2nc(-c3cccnc3)[nH]n12`, the Potency result is “inactive”.

On to `COCCCn1c(SCC(=O)Nc2oc(C)c3c(C)n[nH]c(=O)c23)nc2sc3c(c2c1=O)CCC3`, for which the Potency result was “inactive”.

As to `Cc1ccc(S(=O)(=O)N2CCCC(C(=O)N3CCN(C)CC3)C2)cc1` (centres undefined), the Potency result was “inactive”.

Regarding `CCCSc1nc2sc3c(c2c(=O)n1-c1ccc(OC)cc1)CCN(C)C3`, the Potency was 11.2 µM (active).
